# High-throughput results deposited in PubChem by several laboratories.
# KLF5 inh = suppresses KLF5 promoter-driven expression | DLD-1 KLF5 promoter-luciferase reporter, luminescence | inhibition, % at 5 µM | 0.23% of 290,000 active;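 active = inhibition above a per-plate limit of that plate's mean compound inhibition plus 3 SD, cut at about 60% in these data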;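 also: 0% = DMSO wells and 100% = LY294002 at 200 µM; higher means less KLF5 promoter-driven luciferase light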
# HIF act = HIF pathway transcriptional activation. U2OS HRE-luciferase reporter, luminescence; normalized: DMSO 0%, desferrioxamine 100%. 0.32% of 300,000 active. AID 1910. activation, % at 7.5 µM (by protocol);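 active = mean activation of at least 10% of the iron chelator positive control signal, with at least half of replicates also reaching 10%; inconclusive = mean and replicate majority disagree about reaching 10%; inactive = mean and most replicates under 10%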
# aSyn UTR inh = MLPCN primary screen, SNCA 5' untranslated region; inhibition, % (tested at 7.5 µM); AID 1813; alpha-synuclein 5'UTR reporter, inhibitor activity; 0.82% of 300,000 active; in the data active = inhibition above about 60%; inconclusive = no clear call, values can overlap the other calls;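 also: H4 neuroglioblastoma cells stably carrying SNCA 5'UTR luciferase fusion; 0% = DMSO wells and 100% = positive control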
# Platelet DG rel = modulates dense granule release in human platelets; human platelet-rich plasma, SFLLRN dense granule ATP release, luminescence; inhibition, %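 (compounds screened at 7.5 µM in platelet-rich plasma)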; AID 1663; 0.22% of 300,000 active;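 active = mean replicate score, as percent of positive control, at or above 50; inconclusive = mean below 50 but at least one replicate at or above 50; inactive = mean and every replicate below 50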
# Wee1 degr inh = blocks degradation of human Wee1 kinase; P30291; HeLa Luc-Wee1K328M stability, luciferase luminescence; 100% = proteasome inhibitor MG132 effect; reporter increase, % at 5 µM; 1.2% of 220,000 active; AID 1321;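 active = activation above the mean of all tested compounds plus 3 SD, set per screening run, cut at about 8.8% in these data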;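 also: cells exposed to compound for 20 h before luminescence read; 0% = DMSO alone and 100% = MG132 at 30 µM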
# Target sequence (P30291 whole entry K328M): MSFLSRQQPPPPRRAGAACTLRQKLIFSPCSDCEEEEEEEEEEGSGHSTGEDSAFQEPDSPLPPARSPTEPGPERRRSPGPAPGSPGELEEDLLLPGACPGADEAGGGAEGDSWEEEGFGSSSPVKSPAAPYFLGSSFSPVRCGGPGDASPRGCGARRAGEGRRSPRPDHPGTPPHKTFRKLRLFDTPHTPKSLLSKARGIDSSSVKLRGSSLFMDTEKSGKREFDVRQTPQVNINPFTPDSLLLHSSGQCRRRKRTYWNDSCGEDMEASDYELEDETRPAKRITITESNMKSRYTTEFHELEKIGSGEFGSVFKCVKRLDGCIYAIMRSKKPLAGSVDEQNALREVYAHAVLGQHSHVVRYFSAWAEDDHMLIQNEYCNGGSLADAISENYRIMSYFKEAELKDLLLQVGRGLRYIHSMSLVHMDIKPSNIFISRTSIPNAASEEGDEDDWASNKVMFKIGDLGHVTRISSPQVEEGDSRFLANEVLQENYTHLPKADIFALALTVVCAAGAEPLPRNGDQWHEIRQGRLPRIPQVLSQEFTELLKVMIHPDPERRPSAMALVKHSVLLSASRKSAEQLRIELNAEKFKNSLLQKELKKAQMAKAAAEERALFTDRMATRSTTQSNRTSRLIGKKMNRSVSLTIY
# Wee1 stab conf = confirmation of human Wee1 degradation inhibitors; HeLa Luc-Wee1K328M degradation, luminescence; vehicle 0%, proteasome-blocked wells 100%; activation, % at 5 µM; 4% of 1,100 active; shares compounds with Wee1 degr inh; in the data active = activation above about 8.9%
# * marks the source's active call; other numbers are inactive results; ? = inconclusive; / = no result shown. Most compounds without a hit are left out; they make up all but 2.1% or so of the library.
SMILES,KLF5 inh,HIF act,aSyn UTR inh,Platelet DG rel,Wee1 degr inh,others
C=CCn1c(O)c(C(C)=NC2CCN(Cc3ccccc3)CC2)c(=O)[nH]c1=O,11,0,34,-7,11*,
Cc1ccc(N2C(=O)CC(=O)NC2=O)c(C)c1,-8,0,11,-14,/,
CC/C(=N\N1CCCCCC1)c1c(O)n(-c2ccc(C)cc2)c(=O)[nH]c1=O,-25,12*,16,-10,-1,
C=CCn1c(O)c(C(CC)=NCc2cc(OC)cc(OC)c2)c(=O)[nH]c1=O,-2,0,38,0,-1,
Cc1ccc(N)c(C(=O)c2ccc(Br)cc2)c1,18,0,18,-5,9.9*,
C=C1[C@@H](C)[C@H]2[C@H](Cc3ccccc3)NC(=O)[C@]23OC(=O)/C=C/[C@H](O)CCC[C@@H](C)C/C=C/[C@H]3[C@@H]1O,32,-2,109*,-7,-1,
O=C(NC(C(Cl)Cl)N1CCOCC1)c1ccccc1 (stereo unspecified),-4,0,-32,2,1,
CCCC(C)n1[nH]c(=O)c2c1NC(=O)CSC2c1ccccc1 (stereo unspecified),-42,0,-24,2,-3,
CC1CCC(C(C)C)C(OC(=O)Cn2c(COc3ccccc3)[n+](C)c3ccccc32)C1 (stereo unspecified),-2,-1,66*,-1,-1,
COc1ccc(CC2(CCc3ccncc3)C(=O)NC(=O)NC2=O)cc1,-21,-1,16,-5,1,
Cc1nc2ccccc2c(=O)n1-c1ccccc1[N+](=O)[O-],-11,0,3,-1,0,
CCC(=NCc1cc(OC)cc(OC)c1)c1c(O)[nH]c(=O)[nH]c1=O,-5,66*,32,38,0,
O=C(NC1CN2CCC1CC2)c1cc(Cl)c([N+](=O)[O-])c2nc[nH]c12 (stereo unspecified),10,0,-47,-5,-3,
CN=C(SCc1ccccc1)c1c(O)n(C)c(=O)n(C)c1=O,-3,0,10,-4,9.3*,
CCOP(=O)(OCC)C(O)c1cccnc1 (stereo unspecified),-13,0,-6,6,-3,
Cc1ccc(N2C(=O)NC(=O)C(CCc3ccccn3)(Cc3ccc(F)cc3)C2=O)cc1 (stereo unspecified),-21,0,9,6,3,
NC(=O)Cn1cc(C(=O)c2ccccc2)c2ccccc21,-68,-1,17,-6,/,
CC1(C)C[C@H]2C=C(C=O)[C@]3(C=O)C[C@]3(C)[C@H]2C1,16,-4,117*,3,-1,
CC(=O)O[C@@H]1/C=C/[C@](C)(O)C[C@@H](C)C/C=C/[C@H]2[C@H](O)C(C)=C(C)[C@H]3[C@H](Cc4ccccc4)NC(=O)[C@@]123,/,-2,117*,-7,/,
CN1CCN(c2ccc([N+](=O)[O-])c3no[n+]([O-])c23)CC1,10,-5,98*,6,1,
CCOC(=O)c1c(N)n(CCCOC(=O)c2ccco2)c2nc3ccccc3nc12,-1,0,114*,-11,0,
CCOc1cc(CNCCc2c[nH]c3ccccc23)cc(Cl)c1OC,-12,1,17,-6,2,
O=C(c1cccnc1)c1cc2ccccc2[nH]1,-7,16*,-56,-9,7,
CCCCC1C(=O)NC(=S)NC1=O,3,-8,-19,-14,-2,
COc1cc2c(cc1/C=C/[N+](=O)[O-])OCO2,-9,1,-5,4,11*,
SMILES,KLF5 inh,HIF act,aSyn UTR inh,Platelet DG rel,Wee1 degr inh,others
CNC(=O)Oc1cccc(-c2cn3cc(Cl)ccc3n2)c1,9,-5,?,19,0,
CCOC(=O)c1c(NS(=O)(=O)c2ccccc2)n(CCCOC)c2nc3ccccc3nc12,-18,455*,18,-1,-3,
C=C(C=O)C[C@@H]1C[C@H](O)C2OC3C[C@]4(C)OC5/C=C\CC6OC7C(CC=CCC6OC5CCCC4OC3CC2O1)OC1CC2OC3CC(=O)OC3C[C@@H](C)C[C@@]2(C)OC1C[C@@H]7C (stereo partly specified),/,0,113*,2,/,
COc1ccc(NC(=O)N2C[C@@H]3C[C@@H](C2)c2cccc(=O)n2C3)cc1,-3,0,29,-2,/,
Cc1cc([N+](=O)[O-])c2ccccc2[n+]1[O-],71*,2,127*,1,0,
CNc1ccc2oc(C[C@H]3O[C@@]4(CC[C@H]3C)O[C@H]([C@H](C)C(=O)c3ccc[nH]3)[C@H](C)C[C@H]4C)nc2c1C(=O)O,/,0,117*,28,/,
Cc1cc(O)c2c(c1)OC(C)(C)C1=C2CC(C)CC1 (stereo unspecified),-32,0,6,3,/,
COc1ccc(CCC(=O)N2C[C@H]3C[C@@H](C2)c2cccc(=O)n2C3)cc1,-14,0,-7,0,/,
OC[C@@H](O)CCl,/,0,-10,0,/,
CCCCC(=O)N/N=C/c1c(O)n(CCc2ccccc2)c(=O)[nH]c1=O,-12,0,-4,-11,21*,Wee1 stab conf=2
CC(=O)c1ccc(OCC(=O)N2CCCC(N3CCN(c4ccccc4C)CC3)C2)cc1 (stereo unspecified),-32,0,2,10,/,
CCOC(=O)c1c(C)n(CC(O)CN2CCOCC2)c2cc(Br)c(OC)cc12 (stereo unspecified),-33,0,-1,2,2,
CN1CCN(S(=O)(=O)c2ccc(Cl)nc2)CC1,-15,0,21,7,0,
CC(N)Cc1ccccc1Sc1ccc(O)cc1 (stereo unspecified),-2,0,15,76*,5,
Cn1c(O)c(C(=O)c2ccccc2)c(=O)n(C)c1=O,3,0,-5,-20,0,
O=C1CN=C(c2ccccc2)c2cc(Br)ccc2N1,-3,-9,17,9,/,
CC(Cc1ccccc1Sc1ccc(O)cc1)N(C)C (stereo unspecified),-28,0,-13,-7,-2,
O=C1NC(=O)C(CCc2ccncc2)(Cc2ccc(OCc3ccccc3)cc2)C(=O)N1,0,0,-16,10,8.8*,
CNC(=O)Oc1ccc(-c2cn3cc(C)ccc3n2)cc1,47,-2,76*,21,-6,
Clc1ccccc1CNC1CN2CCC1CC2 (stereo unspecified),-19,0,9,2,11*,
COC(=O)C1CN(C#N)N(c2ccc(Cl)cc2)C12c1ccccc1-c1ccccc12 (stereo unspecified),18,-4,112*,/,3,
COC(=O)C1=C(c2cccc(OC)c2OC)C[C@@H]2CC[C@H]1N2C(=O)N1CCC(C)CC1,/,0,2,0,/,
C[C@H]1C/C=C/[C@H]2[C@H](O)[C@H](C)[C@@](C)(O)[C@H]3[C@H](Cc4ccccc4)NC(=O)[C@]32[C@H](O)/C=C/[C@](C)(O)C1,/,-1,24,-4,/,
